Source: PubChem BioAssay (National Center for Advancing Translational Sciences (NCATS))
This is one part of a sample in which hits are shown more often than they occur.
Tb PYK inh = qHTS of Trypanosoma Brucei Inhibitors. TbPYK enzyme, Kinase-Glo Plus ATP luminescence, 45 min. Potency, µM (series often up to 76.8 µM), without a hit: top-dose activity, negative = inhibition, hits mostly inhibitors. pyruvate kinase (Trypanosoma brucei), Q57TT1. 410,000 compounds, 0.12% hits; note: potency is the fitted concentration of half-maximal effect; % is set by controls: 0 for no effect and ±100 for the full control effect; nearly all actives have a fitted effect of over 50% in size
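Assay buffer: 50 mM TEA pH 7.2, 100 mM KCl, 10 mM MgCl2, 0.05% BSA, 0.01% Tween-20. Pyruvate kinase from T. brucei plus substrate met compound, then ADP (130 uM final). Luminescence was read post 45 min RT.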
NS1 function inh = qHTS Assay for Inhibitors of Influenza NS1 Protein Function; Potency, µM (titrated, usually from 46.1 µM), without a hit: top-dose activity, positive = more growth; 270,000 compounds, 0.4% hits; AID 2326, 2010; calls by dose curve; note: potency is the fitted concentration of half-maximal effect; actives are rising curves; nearly all actives have a fitted effect of over 50% in size
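OD600 was taken as the measure of yeast growth restored by compound in an NS1-expressing S. cerevisiae strain. Cells had been washed out of glucose medium and diluted 1:100 into galactose -URA medium, pH 6.0.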
CHX counter = Cycloheximide Counterscreen for Small Molecule Inhibitors of Shiga Toxin. cell reporter, cycloheximide protein synthesis inhibition counterscreen. max response, %. 300,000 compounds, 12% hits. AID 2314, 2010; in the data active = max response mostly above about 13%, no sharp cut-off; inactive = mostly below about 14%; note: read at 38.3 µM for the half of the compounds with a filed dose; 0% is about no effect
Shiga toxin inh = A qHTS for Small Molecule Inhibitors of Shiga Toxin; inhibition, % at 38.7 µM; Vero cells, Shiga toxin protein synthesis inhibition reporter; 290,000 compounds, 9.2% hits; in the data active = inhibition mostly above about 28%, no sharp cut-off; inactive = mostly below about 43%; note: 0% is about no effect
SARS PLpro yeast-1 = qHTS of Yeast-based Assay for SARS-CoV PLP; Potency, µM (top dose mostly 32.9 µM), without a hit: at the highest dose activity, positive = growth rescue, actives largely listed as activators; S. cerevisiae expressing SARS-CoV PLpro, growth rescue; 330,000 compounds, 0.19% hits; calls by dose curve; note: potency is the fitted concentration of half-maximal effect; 0% is about no effect; nearly all actives have a fitted effect of over 55% in size
LmPK inhibitor = qHTS Assay for Inhibitors of Leishmania Mexicana Pyruvate Kinase (LmPK) | Q27686 | purified LmPK, Kinase-Glo ATP luminescence, 1 h | Potency, µM (top dose mostly 57.5 µM), for the others: top-dose activity change, negative = inhibition, most hits filed as inhibitors | 290,000 compounds, 0.37% hits; note: potency is the fitted concentration of half-maximal effect; % is set by controls: 0 for no effect and ±100 for the full control effect
Target sequence (Q27686 whole entry, looked up): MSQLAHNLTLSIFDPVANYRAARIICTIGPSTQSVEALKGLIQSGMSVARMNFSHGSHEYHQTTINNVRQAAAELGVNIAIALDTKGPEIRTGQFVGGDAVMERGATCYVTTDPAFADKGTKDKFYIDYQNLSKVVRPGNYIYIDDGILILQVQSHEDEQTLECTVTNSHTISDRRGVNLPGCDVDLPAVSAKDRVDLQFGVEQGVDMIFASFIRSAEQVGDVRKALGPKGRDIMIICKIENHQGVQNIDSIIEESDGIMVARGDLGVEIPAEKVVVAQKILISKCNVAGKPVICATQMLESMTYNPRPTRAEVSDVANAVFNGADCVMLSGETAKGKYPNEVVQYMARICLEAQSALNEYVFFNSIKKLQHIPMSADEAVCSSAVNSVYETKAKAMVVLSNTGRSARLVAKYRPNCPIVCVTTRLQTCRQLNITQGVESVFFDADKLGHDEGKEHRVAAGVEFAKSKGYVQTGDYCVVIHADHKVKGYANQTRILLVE
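Purified LmPK (0.1 nM) converted ADP (0.1 mM) to ATP with PEP (0.5 mM) in imidazole buffer pH 7.2 with KCl and MgCl2, 1 h at room temperature. ATP was read by Kinase-Glo luminescence; data normalized to uninhibited and no-enzyme controls.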
SARS PLpro yeast-2 = qHTS of Yeast-based Assay for SARS-CoV PLP: Hit Validation. shares compounds with SARS PLpro yeast-1. yeast expressing SARS-CoV PLpro, growth phenotype rescue. calls only. 1,000 compounds, 19% hits. AID 652038, 2013; call rule not given here
* = called active by the depositor; i = inactive; ? = inconclusive; . = not tested or not shown; + = active, no number. Unless noted, calls come from the whole dose curve; as a rule, active = well fitted curve in the direction sought with a large enough effect; inconclusive = small, poorly fitted or top-dose-only effect, or another doubt; inactive = no such curve, though single readings can be large; an effect the other way counts as inactive or inconclusive.

SMILES	Tb PYK inh	NS1 function inh	CHX counter	Shiga toxin inh	SARS PLpro yeast-1	LmPK inhibitor	SARS PLpro yeast-2
CCNC(=S)NNC(=O)c1ccccn1	0.5%	7.3%	-1.7	9.4	?	-4.1%	i
COc1ccc(C2=NNC(=O)CC2)cc1	-1.1%	-6.2%	5.3	7.0	?	0.3%	i
CCOc1ccc(Br)cc1C(=O)N/N=C/c1ccccn1	15.6%	-39.5%	-3.4	-10.2	-1.5%	2.4%	.
CCn1cc(CN2CCC(C(=O)Nc3cccc(-c4cccc(OC)c4)c3)CC2)c(C)n1	-6.5%	8.4%	-2.9	12.4	?	-5.7%	i
Cn1c(N)c(C(=O)COC(=O)CCc2c[nH]c3ccccc23)c(=O)n(C)c1=O	3.3%	7.9%	-5.7	-12.8	3.55µM*	3.4%	i
COc1cc(OC)c(NC(=O)c2cccc(F)c2)cc1Cl	1.0%	-0.5%	9.6	31.0	-30.0%	-0.7%	.
CC1CC(C)CN(C(=O)CSc2nnc(-c3ccc(F)cc3)o2)C1 (stereo unspecified)	-15.8%	-12.5%	-8.5	-5.2	17.3%	4.9%	.
O=C(Cc1ccccn1)Nc1ccccc1	1.0%	0.0%	-1.2	17.7	2.0%	0.8%	.
CCOC(=O)C1CCCN(c2nc3c(S(=O)(=O)c4ccc(CC)cc4)nnn3c3ccsc23)C1 (stereo unspecified)	-4.6%	.	.	.	.	.	.
Cc1cc(C)nc(/N=C(\N)Nc2ccc(OCc3ccccc3)cc2)n1	0.9%	5.1%	-1.2	-1.1	0.4%	0.8%	.
O=c1c(N2CCN(c3ccc(F)cc3)CC2)csc2ccc(F)cc12	1.1%	.	.	.	.	.	.
COCCNC(=O)c1ccc(CS(=O)(=O)c2ccc(C)cc2)o1	3.6%	3.3%	-2.2	-19.2	?	0.7%	i
Cc1nc2ncnn2c(C)c1CCC(=O)N1CCN(c2ccccc2)CC1	4.8%	.	.	.	.	.	.
O=C(Nc1ccc(F)cc1F)NC1CC1	1.4%	.	-2.1	-9.9	-1.9%	-3.9%	.
COc1ccc(C(=O)N2CCC2(C)C(=O)NC(C)C)cc1OC (stereo unspecified)	1.4%	.	.	.	.	.	.
O=C(NN1C(=O)/C(=C/c2ccc(O)c(O)c2)SC1=S)c1ccccc1	?	23.6%	-3.2	-8.7	?	-17.3%	i
Cc1cccc(NC(=O)Cn2c(=O)n(CCc3ccccc3)c(=O)c3ccccc32)c1	-4.6%	.	.	.	.	.	.
Nc1ccc2oc(-c3cccc4ccccc34)nc2c1	-0.5%	18.0%	-2.0	-2.4	-2.6%	0.6%	.
CC(C)C(=O)N1CCC1(C)C(=O)Nc1cccc(Oc2ccccc2)c1 (stereo unspecified)	8.9%	.	.	.	.	.	.
COc1ccccc1C(=O)Nc1cccc2c1CCCC2	3.5%	-11.3%	7.6	8.7	?	-6.8%	i
CC1(C(=O)NS(=O)(=O)Cc2cccc(Cl)c2)CCN1C(=O)c1cccc(F)c1 (stereo unspecified)	-6.9%	.	.	.	.	.	.
COc1ccc(/C=N/NC(=O)c2nc(-c3ccccc3)n(-c3ccccc3)n2)c(O)c1	-6.9%	6.7%	-2.7	-10.2	2.82µM*	-1.9%	+
Cc1cc(C)c2c(NC(=O)CCl)nn(C)c2n1	0.1%	.	25.9	25.7	11.2µM*	-3.1%	+
O=C(COC(=O)c1ccc(Cl)nc1)Nc1ccc2c(c1)CCC2	-0.1%	.	.	.	3.9%	.	.
COc1ccc(-c2cc(C(=O)O)no2)cc1	3.1%	7.1%	4.0	1.2	-0.7%	3.2%	.
SMILES	Tb PYK inh	NS1 function inh	CHX counter	Shiga toxin inh	SARS PLpro yeast-1	LmPK inhibitor	SARS PLpro yeast-2
COc1ccc(C2C(C(=O)c3ccco3)=C(O)C(=O)N2c2nnc(C)s2)cc1OC (stereo unspecified)	-10.8%	3.5%	-1.3	5.8	2.8%	-0.2%	.
COc1cc(NC(=S)NCc2ccc(S(N)(=O)=O)cc2)c(OC)cc1Cl	-25.9%	10.3%	0.7	-13.4	?	-1.1%	i
CSCCC(NC(=O)COc1ccccc1)C(=O)N(C)Cc1c(F)cccc1Cl (stereo unspecified)	-4.6%	.	.	.	.	.	.
CCc1ccc2[nH]c(=O)c(C(c3nnnn3CC3CCCO3)N3CCCc4ccccc43)cc2c1 (stereo unspecified)	0.4%	-28.5%	9.3	-10.5	3.5%	-1.0%	.
Cc1ccc(C)c(/C=N/NC(=S)NCCc2ccccc2)c1	-0.6%	-4.4%	10.9	13.6	.	2.6%	?
C[C@]12c3[nH]c4cc(-c5ccco5)ccc4c3CCN1C(=O)[C@@H](CC(=O)NCCCn1ccnc1)C[C@@H]2C(=O)N1CCOCC1	-3.0%	.	.	.	?	.	i
CCC(=O)NC(c1ccccc1OC)c1ccc2cccnc2c1O (stereo unspecified)	2.0%	-10.3%	9.1	19.0	?	2.7%	+
CCOc1ccc(-c2nnc3ccc(SCC(=O)Nc4nc5ccccc5s4)nn23)cc1	-1.6%	-11.5%	4.7	-12.1	?	3.1%	i
O=C(c1ccco1)[C@@H]1[C@@H]2C(=O)N(c3ccc(F)cc3)C(=O)[C@@H]2C2c3ccccc3C=CN21 (stereo partly specified)	.	5.5%	14.6	21.5	?	5.4%	.
O=C1CCc2cc(NS(=O)(=O)c3ccc([N+](=O)[O-])cc3)cc3c2N1CCC3	-3.8%	.	.	.	-3.3%	.	.
CC(C)(S)C(=O)N[C@H](CS)C(=O)O	-20.1%	.	.	.	.	.	.
Cc1ccc(CN2CCN(/N=C/c3sccc3C)CC2)c(C)c1	-4.5%	-10.5%	-0.9	8.0	11.2µM*	-1.0%	i
Nc1nc(NC(=O)c2cccnc2)nn1-c1ccccc1	-0.4%	-1.1%	12.7	12.2	2.4%	8.1%	.
O=C(Nc1cc2ccc(O)cc2oc1=O)c1ccccc1	-5.5%	.	.	.	.	.	.
Cc1ccc(C)c(/C=N/NC(=S)NC(C)C)c1	-5.1%	-8.2%	-1.7	5.5	7.08µM*	5.1%	?
COc1ccc(CNc2ncnc3c2nnn3C)cc1	1.2%	.	.	.	.	.	.
O=C(NS(=O)(=O)N1CCOCC1)C1=C(N2CCCC2)COC1=O	1.0%	.	.	.	3.55µM*	.	i
Cc1ccc(/C=C/C(=O)OC(C)C(=O)NC2CCCCC2C)o1 (stereo unspecified)	-2.5%	.	.	.	19.0%	.	.
Cc1csc2nc(-c3cccc(NC(=O)c4c(F)cccc4F)c3)cn12	2.9%	.	.	.	.	.	.
CCOc1ccccc1N(CC)C(=O)Cn1ncc2c1-c1ccccc1OC2	0.1%	.	.	.	.	.	.
CC1CN(C(=O)Cn2c(C(F)(F)F)nc3ccccc32)CC(C)O1 (stereo unspecified)	0.0%	-0.1%	-5.3	-19.2	?	7.4%	i
CC1CC(C)(C)NC(=S)N1CC(=O)N(C)Cc1ccccc1 (stereo unspecified)	-5.1%	0.4%	-3.3	-9.5	?	-3.2%	i
O=C(CN1C(=O)C2C3C=CC(C3)C2C1=O)OCC(=O)c1ccc(Cl)cc1 (stereo unspecified)	-0.3%	6.7%	13.3	-3.6	-10.0%	-11.2%	.
